# Source: PubChem BioAssay
# Pol iota inh = qHTS for Inhibitors of Polymerase Iota | 390,000 compounds, 1% hits | DNA polymerase iota (Homo sapiens), Q9UNA4 | Pol iota fluorescent replication assay, 10 min | AID 588590, 2011 | Potency, µM (top dose mostly 115 µM), actives largely listed as inhibitors
#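 Fluorescent replication assay read twice, at 0 min and 10 min after adding 50 nM (final) substrate. Enzyme (10 nM) and compounds were first incubated 15 min at room temperature; enzyme-free buffer wells were negative controls.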
# FEN1 inh = qHTS Assay for the Inhibitors of Human Flap endonuclease 1 (FEN1). Recombinant FEN1 flap cleavage, fluorescence, 15 min. Potency, µM (titrated, usually from 114 µM), usual class: inhibitors. 390,000 compounds, 0.35% hits. AID 588795, 2011; note: nearly all actives have a fitted effect of over 65% in size
#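 Enzyme 10 nM, 15 min RT preincubation with compound; start with substrate 50 nM final; reads at 0 and 15 min; qHTS titration, four-parameter Hill fit.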
# Pol eta inh = qHTS for Inhibitors of Polymerase Eta; Potency, µM (top dose mostly 114 µM), actives largely listed as inhibitors; AID 588591, 2011; recombinant Pol eta, fluorescent DNA replication assay; 390,000 compounds, 1.2% hits
#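 Pol eta (10 nM) was preincubated with compounds for 15 min at room temperature, after which fluorescent replication substrate (50 nM final) was added to start the reaction. Fluorescence was read kinetically at 0 and 10 min.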
# POLB inh = qHTS Assay for Inhibitors of DNA Polymerase Beta | P06746 | Pol beta primer extension/strand displacement, fluorescence kinetic | Potency, µM (doses to about 114 µM), hits mostly inhibitors | 340,000 compounds, 1.3% hits | AID 485314, 2010
#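 Values derive from four-parameter Hill fits of normalized kinetic data: reads at 0 and 10 min following addition of 50 nM substrate to 10 nM Pol beta preincubated 15 min with compound.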
# POLK inh = qHTS for Inhibitors of Polymerase Kappa; DNA polymerase kappa (Homo sapiens), Q9UBT6; purified Pol kappa, fluorescent DNA synthesis assay, 10 min; Potency, µM (titrated, usually from 107 µM), hits mostly inhibitors; 400,000 compounds, 0.53% hits
#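 50 nM final substrate added after 15 min RT preincubation of 10 nM Pol kappa with compound; fluorescence read at 0 and 10 min.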
# Tb PGK inh = qHTS Assay to Find Inhibitors of Phosphoglycerate Kinase; Phosphoglycerate kinase, glycosomal (Trypanosoma brucei brucei), P07378; PGK/GAPDH coupled, Kinase-Glo luminescence, 60 min; Potency, µM (titrated, usually from 57.5 µM), most hits filed as inhibitors; 380,000 compounds, 0.043% hits; AID 602233, 2012; note: nearly all actives have a fitted effect of over 60% in size
# Target sequence (P07378 whole entry, looked up): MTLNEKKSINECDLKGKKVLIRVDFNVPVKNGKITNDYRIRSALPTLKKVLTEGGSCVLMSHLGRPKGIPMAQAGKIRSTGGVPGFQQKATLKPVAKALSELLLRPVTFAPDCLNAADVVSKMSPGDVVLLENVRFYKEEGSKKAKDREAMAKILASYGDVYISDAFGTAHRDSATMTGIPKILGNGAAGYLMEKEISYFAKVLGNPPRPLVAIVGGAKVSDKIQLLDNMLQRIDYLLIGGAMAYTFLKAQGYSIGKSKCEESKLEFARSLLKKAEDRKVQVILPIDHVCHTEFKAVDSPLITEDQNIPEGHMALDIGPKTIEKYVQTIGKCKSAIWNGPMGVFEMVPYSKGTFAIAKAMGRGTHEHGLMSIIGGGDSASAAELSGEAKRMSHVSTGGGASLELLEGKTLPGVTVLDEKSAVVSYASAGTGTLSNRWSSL
#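 Recombinant glycosomal PGK reaction used 1,3-bisphosphoglycerate generated in-well by GAPDH (100nM final) in 100mM TEA pH 7.6, 5mM MgCl2, 0.01% Tween-20. After 60 minutes at room temperature, ATP was read by Kinase-Glo Plus luminescence end-point.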
# A number is an active result; – = inactive; ? = inconclusive; · = not tested or not shown; ! = repeats disagree; [ ] = remark or other dose. Rows were chosen to be rich in hits. Some 2.4% of all compounds tested hit in one or more screens of this group. Calls come from the whole dose curve; as a rule, active = well fitted curve in the direction sought with a large enough effect; inconclusive = small, poorly fitted or top-dose-only effect, or another doubt; inactive = no such curve, though single readings can be large; an effect the other way counts as inactive or inconclusive.
SMILES,Pol iota inh,FEN1 inh,Pol eta inh,POLB inh,POLK inh,Tb PGK inh
O=C(O)CSc1c2c(nc3cc(C(=O)Nc4ccc(F)c(Cl)c4)ccc13)CCC2,50.1µM,–,?,?,?,–
COc1cc(C(=O)N/N=C/c2ccc3c(c2)c2ccccc2n3C)ccc1O,18µM,–,16µM,25µM,?,–
CCc1cccc(NC(=O)c2cc3c(=O)n(Cc4ccc(OC)cc4)ccc3nc2C)c1,–,–,–,–,–,–
Cc1ccc(-n2c(O)c(/C=N/Nc3ccc(S(=O)(=O)N4CCOCC4)cc3[N+](=O)[O-])c3ccccc3c2=O)c(C)c1,?,–,45µM,79µM,–,?
COCCN=c1scc(-c2cccs2)n1/N=C/c1ccc(O)c(O)c1O,?,?,?,4.5µM,?,–
CC(C)c1ccc(Nc2c(-c3ccccn3)nc3ccccn23)cc1,–,–,–,–,–,–
O=C(CSc1ccc(-c2nc3ccccc3[nH]2)cn1)N1CCN(C(=O)c2ccco2)CC1,16µM,?,?,?,50µM,–
CCOc1ccc(C(c2c(O)cc(C)n(CCOC)c2=O)N2CCN(c3ccccc3)CC2)cc1 (configuration not stated),–,–,–,–,–,–
Cc1c(CCC(=O)NCCc2ccccc2F)c(=O)oc2cc(O)ccc12,–,–,–,–,–,–
CC(/C=C/C1(O)C(C)CC(O)CC1(C)C)OC1OC(CO)C(O)C(O)C1O (configuration not stated),?,?,35µM,25µM,56µM,–
CCCCCCn1cnc2c(c1=O)c1nc3ccccc3nc1n2/N=C/c1ccco1,?,–,?,44.7µM,–,–
O=C(COc1ccc(-c2ccccc2)cc1)NNC(=O)Nc1ccc(F)cc1F,–,–,?,8.9µM,–,–
O=C(N/N=C/c1ccc([N+](=O)[O-])o1)c1ccc(NS(=O)(=O)c2cccs2)cc1,50.1µM,?,31.6µM,?,–,–
O=C(O)[C@@H]1[C@H]2C[C@H]3c4[nH]c5ccccc5c4CCN3C[C@@H]2CC[C@@H]1O,?,?,79µM,·,?,–
COc1ccc(-c2cc(-c3ccc(Cl)cc3)c(C#N)c(SCC(=O)O)n2)cc1,–,–,–,32µM,–,–
Cc1cccc2cc(/C=N/NC(=O)c3ccncc3)c(Cl)nc12,–,–,–,–,–,–
O/N=C(/CI)c1ccc2ccccc2c1,–,?,·,·,–,·
CCCC[n+]1c2ccccc2cc2ccccc21,?,79µM,–,–,–,–
O=C(O)c1ccccc1-n1ncc2c1/C(=C/c1ccc(Cl)cc1)CC2,·,·,·,39.8µM,·,·
O=C(/C=C/c1cnc2ccccc2n1)NC12CC3CC(CC(C3)C1)C2,–,–,–,56µM,–,–
Cc1ccc(-c2noc(-c3nnn(CC(=O)Nc4cccc(C(F)(F)F)c4)c3N)n2)cc1,–,–,·,?,–,·
O=C1COc2ccc(C(=O)COC(=O)c3ccccn3)cc2N1,–,–,–,·,–,–
Cc1ccc(C(=O)Nc2ccc(S(=O)(=O)O)c3cc(S(=O)(=O)O)cc(S(=O)(=O)O)c23)cc1NC(=O)c1cccc(NC(=O)Nc2cccc(C(=O)Nc3cc(C(=O)Nc4ccc(S(=O)(=O)O)c5cc(S(=O)(=O)O)cc(S(=O)(=O)O)c45)ccc3C)c2)c1,1.4µM,1.3µM,0.22µM,0.89µM,0.032µM!,·
O=C(CSc1nc2c([nH]c3ccccc32)c(=O)n1-c1ccccc1)N1CCOCC1,–,–,–,?,–,–
Cc1ccc(-c2nnc3c4ccccc4c(C)nn23)cc1NC(=O)c1ccccc1Cl,–,–,–,?,–,–
Cc1cccc(-n2cc(-c3ccccc3)c3c(NC(C)C)ncnc32)c1,–,–,–,–,–,–
Cc1cc(N=Nc2ccc(C)c(N=Nc3cc(C)c(N)cc3N)c2)c(N)cc1N,?,22µM,–,?,50µM,–
